Screening data: PubChem, Sanford-Burnham Center for Chemical Genomics
MLLE-PAM2 inh: blocks PAM2 peptide binding to the PABP1 MLLE domain. P11940. GST-MLLE / FITC-PAM2 fluorescence polarization. inhibition, % at 20 µM. 0.36% of 360,000 active; in the data active = inhibition above about 35%, passing the limit was not always enough;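 also: plate controls were DMSO wells with GST-MLLE for no effect and wells lacking GST-MLLE protein for full effect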
PABP FP inh: PABP-poly(A) binding inhibition; PABP-poly(A) RNA binding, fluorescence polarization; inhibition, % at 35 µM; 1% of 290,000 active; AID 2014;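 also: calls also rest on retests at 20 µM and on dose response follow-up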
CendR NRP1 mod: alters CendR peptide binding to human NRP-1 | 0.85% of 360,000 active | inhibition, % at 25 µM | FAM-RPARPAR peptide binding to NRP-1, fluorescence polarization | O14786 | AID 602438;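 active = inhibition or corrected inhibition above about 18%, plus a signal ratio from 0.5 to 1.5, limit read from the data, passing the limit was not always enough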
eIF4H inh: inhibitors of RNA binding by human eIF4H; Q15056; eIF4H fluorescence polarization binding assay; inhibition, % at 35 µM; 0.94% of 290,000 active; AID 2012;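 also: calls also rest on retests at 20 µM and on dose response follow-up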
The depositor's hits bear a star; ? = inconclusive; · = no result shown; + = active, no number. In the library only some 2.1% were active in any assay of this set; here they are far more common. Unless noted, no rule for the calls is given here.

SMILES	MLLE-PAM2 inh	PABP FP inh	CendR NRP1 mod	eIF4H inh
CC12CCC(=O)N1C(C(=O)NCCc1ccccc1)CS2 (stereo unspecified)	-3.8	3.8	25.2*	2.3
C/C(=N\NC(=O)c1cc([N+](=O)[O-])cc([N+](=O)[O-])c1)c1ccco1	13.0	4.1	25.0*	5.9
CC(=O)Nc1ccc(C2=CC(=O)C[C@H](c3ccc4c(c3)OCO4)C2)cc1	9.6	·	5.7	·
COc1ccc(C(C(=O)NC2CCCC2)N(CCCO)C(=O)c2snc(C(N)=O)c2N)cc1 (stereo unspecified)	6.5	6.8	14.6	-5.7
CCOC(=O)[C@H]1[C@H]2COc3ccccc3[C@@H]2N2C(=O)c3ccc(Cl)cc3NC(=O)[C@@]12C	11.7	·	9.3	·
Cc1ccc(NC(=S)N2CCCC(c3nc4ccccc4[nH]3)C2)cc1 (stereo unspecified)	-93.8	0.0	3.5	-5.2
NC(=O)c1c(NC(=O)C(=O)N2CCOCC2)sc2c1CCCC2	-3.6	17.5	31.6*	-5.5
O=C(Cc1ccc(Cl)cc1)NNC(=O)c1ccco1	-2.0	-3.6	-5.1	-0.5
CCC(C)(C)C(=O)Nc1ccc(C(N)=O)cc1	4.2	-0.3	18.2	-4.8
C[n+]1cccc(C2C(C#N)=C(N)Oc3c2ccc2ccccc32)c1 (stereo unspecified)	-62.6	70.4*	12.4	32.5
COc1ccc(/C=C2\SC(=S)N(N3C(=O)CCC3=O)C2=O)cc1O	-20.1	-0.4	36.4*	44.3
CCOC(=O)c1sc(-c2ccc(OC)cc2)cc1N	11.4	3.0	26.3*	-1.2
CCOC(=O)C1=C(C)Nc2sc(C(=O)c3ccc(C)cc3)c(N)c2C1c1ccc(C(=O)OC)cc1 (stereo unspecified)	9.6	+	-11.8	86.6
COc1cc(-c2cc(C(=O)Nc3ccccc3N3CCOCC3)c3ccccc3n2)cc(OC)c1OC	5.0	-10.0	13.0	5.7
Cc1cc[n+](-c2[nH]c(=O)sc2/C=N/N=C(\[O-])c2ccncc2)cc1	40.6*	73.9*	13.6	99.8*
CCn1c(C)nc2cc(OC)ccc21	14.3	2.1	20.9*	1.3
O=C(O)c1ccc(-n2cccc2/C=C2/NC(=O)N(c3ccccc3)C2=O)cc1	-40.6	83.9*	-34.5	96.6*
O=S(=O)(c1cccc2cccnc12)N1CCCCC1	9.1	5.5	0.6	-3.4
CCCCc1ccc(CC(=O)O)cc1	30.3	-5.2	-2.9	-9.0
O=C(Nc1nnc(C2CC2)s1)C1CC(=O)N(c2ccc3c(c2)OCCO3)C1 (stereo unspecified)	-14.4	+	-3.1	95.5*
CCOC(=O)CSc1c(-c2cccs2)[nH]c2ccccc12	27.4	2.4	24.8*	4.7
COC/C=C/C1=CC2=CC(=O)C(C)(OC(=O)c3cnc4ccccc4n3)C(=O)C2=CN1Cc1ccccc1 (stereo unspecified)	0.9	38.8	24.9*	59.0*
C=CCCN(Cc1ccccc1)S(=O)(=O)c1cc(Br)ccc1Br	-10.0	·	3.3	·
O=C(CSc1n[nH]c(=O)[nH]c1=O)Nc1ccc2c(c1)C(=O)c1ccccc1C2=O	13.0	74.7*	-34.9	97.7*
CC(CC(=O)c1ccccc1)=NCCCN=C(C)CC(=O)c1ccccc1	-10.3	·	-5.5	·
SMILES	MLLE-PAM2 inh	PABP FP inh	CendR NRP1 mod	eIF4H inh
N=C1CCC(=N)c2c1c(O)c1ccccc1c2O	61.9	?	27.1*	?
CCC1(c2ccc(F)cc2)NC(=O)N(CC(=O)Nc2cccc(S(=O)(=O)N3CCCC3)c2)C1=O (stereo unspecified)	4.8	·	-2.4	·
Cc1cc(C(=O)OCC(=O)Nc2cccc(S(=O)(=O)N(C)C)c2)c(C)o1	-4.3	3.0	24.0*	-2.7
COc1ccc(C2CC(C(F)(F)F)n3nc(CO)c(Cl)c3N2)cc1OC (stereo unspecified)	-3.3	-6.5	-1.2	-1.6
O=C(C(=O)N1CCN(c2ccccc2F)CC1)c1ccccc1	·	·	-4.7	·
CC(=O)c1ccc(-n2c(-c3cc(-c4ccco4)[nH]n3)n[nH]c2=S)cc1	-20.7	22.2	-14.0	55.7
CC(=O)Nc1ccc(S(=O)(=O)NCCSc2ccccn2)cc1	-73.0	39.6*	19.3	60.0*
O=c1cc(-c2ccccc2)nc2c(Cl)cc(Cl)cn12	8.6	·	5.7	·
COc1ccc(NS(=O)(=O)c2ccc3c(c2)N(C(C)=O)CCS3)cc1	8.4	1.9	-6.9	-8.7
Cc1ccc(/C=C2/SC(=S)N(C3CCCCC3)C2=O)o1	-22.2	-6.6	-65.9	5.3
CCOC(=O)c1ccc(NS(=O)(=O)c2c(C)nc3sccn3c2=O)cc1	0.2	-4.2	20.3	-2.0
O=C(N/N=C/c1ccc2c(c1)OCO2)c1cc(-c2ccco2)nc2ccccc12	3.0	·	-24.4	·
COc1cccc2c(=O)c3cccc(N)c3[nH]c12	6.6	8.7*	32.8*	94.4*
CC1CCC(NC(=O)COC(=O)c2cccnc2Cl)CC1 (stereo unspecified)	1.2	·	24.1*	·
Cc1ccc(S(=O)(=O)/N=C2\C(=O)c3ccccc3C([O-])=C2n2cc[n+](CCC(C)C)c2)cc1	12.6	13.0	31.3*	9.3
COc1ccc(Cl)cc1NC(=O)CN(C)C(=O)Cc1n[nH]c(=O)c2ccccc12	-31.9	·	6.3	·
CC(=O)Nc1ncc2c(n1)CC(c1ccco1)CC2=O (stereo unspecified)	13.9	7.8	-6.8	8.4
CCOC(=O)C1=C(C)Nc2sc(C(=O)c3ccc(F)cc3)c(N)c2C1c1ccc(C(=O)OC)cc1 (stereo unspecified)	9.0	-3.9	-29.7	-6.4
CS(=O)(=O)Cc1cc(Sc2ccccc2)nc(-c2ccncc2)n1	-1.5	-1.5	22.9*	-13.6
CCCNC(=S)N1CCC(NC(=O)c2ccc(C)cc2)CC1	-126.4	12.3	-5.4	-1.5
Cc1ccc(NC(=O)C2C3CCC(O3)C2C(=O)O)cc1C (stereo unspecified)	-12.3	9.4	-4.5	8.9
Cc1cc[n+](-c2[nH]c(=O)sc2/C=N/N=C(\[O-])c2ccccc2)cc1	39.5*	35.4*	14.1	72.8
CCNC(=S)/N=C(/Nc1ccccc1)Nc1nc(C)cc(C)n1	27.2	18.7	-30.9	31.0
CCCn1c(=C(C#N)C#N)s/c(=C2\C=Cc3ccccc3N2CC)c1=O	40.5*	9.2	6.8	1.9
CC(C)CC(NC(=O)c1ccccc1)C(=O)N/N=C/c1ccco1 (stereo unspecified)	-7.6	+	-5.9	57.8*
SMILES	MLLE-PAM2 inh	PABP FP inh	CendR NRP1 mod	eIF4H inh
C=CCn1c(-c2cccc(OC)c2)n[nH]c1=S	-20.2	82.2*	-6.7	2.5*
CCOC(=O)C1=C(N)Oc2cc(O)ccc2C1c1cccc(Cl)c1 (stereo unspecified)	6.8	-0.2	26.8*	-6.4
COc1ccc(C(=O)Nc2ncc3c(n2)CC(c2ccco2)CC3=O)cc1 (stereo unspecified)	16.1	9.8	35.7*	35.3
Oc1ccc(CN2CCCc3ccccc32)c2cccnc12	41.6*	3.5	-9.4	16.9
CCC(CC)C(C(=O)NCc1ccccc1)N1CCN(c2cccc(C)c2C)CC1 (stereo unspecified)	·	·	6.6	·
CCN1CSC(=S)N(Cc2ccccc2)C1	37.7	13.1	4.1	18.5
O=C(NC(=S)N1CCCC1)c1ccccc1F	44.4*	·	-3.3	·
